The values that follow come from PubChem BioAssay (Tox21).

Structures are written as SMILES. A number with no mark means an inactive call. Results filed as inconclusive are left out. The source made the active and inactive calls. Unless noted, calls come from the whole dose curve; as a rule, active = well fitted curve in the direction sought with a large enough effect in the repeat runs; inconclusive = weak or mixed curves; inactive = no such curve, though single readings can be large; an effect the other way counts as inactive or inconclusive.

Assay [1] can be described thus: qHTS assay to identify small molecule agonists of the estrogen receptor alpha (ER-alpha) signaling pathway in the presence of an antagonist - cell viability counter screen (AID 1259386).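 Note: series mostly up to about 92 µM; cells exposed to compounds for 22 h at 37 °C before the viability read; nearly all actives have a fitted effect of over 30% in size.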 The essentials: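 Fluorescent CellTiter-Fluor viability signal from VM7Luc4E2 cells, with the reagent added during the final hour of a 22hr compound exposure at 37C in the presence of 10.0nM ICI-182,780.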
For orientation: Quantitative high-throughput screening tests each substance at several concentrations.

Assay [2] deals with Progesterone receptor (Homo sapiens) (UniProt P06401). Description: qHTS assay to identify small molecule agonists of the progesterone receptor (PR) signaling pathway (AID 1346784; calls by dose curve; note: nearly all actives have a fitted effect of over 30% in size). A digest of the protocol: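 Compounds were tested for PR agonism in HEK 293T cells bearing a beta-lactamase gene under UAS control. Treatment lasted 16 hr at 37C; signal came from fluorescence of a FRET substrate.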
Sequence of Progesterone receptor (Homo sapiens) (P06401 whole entry, looked up): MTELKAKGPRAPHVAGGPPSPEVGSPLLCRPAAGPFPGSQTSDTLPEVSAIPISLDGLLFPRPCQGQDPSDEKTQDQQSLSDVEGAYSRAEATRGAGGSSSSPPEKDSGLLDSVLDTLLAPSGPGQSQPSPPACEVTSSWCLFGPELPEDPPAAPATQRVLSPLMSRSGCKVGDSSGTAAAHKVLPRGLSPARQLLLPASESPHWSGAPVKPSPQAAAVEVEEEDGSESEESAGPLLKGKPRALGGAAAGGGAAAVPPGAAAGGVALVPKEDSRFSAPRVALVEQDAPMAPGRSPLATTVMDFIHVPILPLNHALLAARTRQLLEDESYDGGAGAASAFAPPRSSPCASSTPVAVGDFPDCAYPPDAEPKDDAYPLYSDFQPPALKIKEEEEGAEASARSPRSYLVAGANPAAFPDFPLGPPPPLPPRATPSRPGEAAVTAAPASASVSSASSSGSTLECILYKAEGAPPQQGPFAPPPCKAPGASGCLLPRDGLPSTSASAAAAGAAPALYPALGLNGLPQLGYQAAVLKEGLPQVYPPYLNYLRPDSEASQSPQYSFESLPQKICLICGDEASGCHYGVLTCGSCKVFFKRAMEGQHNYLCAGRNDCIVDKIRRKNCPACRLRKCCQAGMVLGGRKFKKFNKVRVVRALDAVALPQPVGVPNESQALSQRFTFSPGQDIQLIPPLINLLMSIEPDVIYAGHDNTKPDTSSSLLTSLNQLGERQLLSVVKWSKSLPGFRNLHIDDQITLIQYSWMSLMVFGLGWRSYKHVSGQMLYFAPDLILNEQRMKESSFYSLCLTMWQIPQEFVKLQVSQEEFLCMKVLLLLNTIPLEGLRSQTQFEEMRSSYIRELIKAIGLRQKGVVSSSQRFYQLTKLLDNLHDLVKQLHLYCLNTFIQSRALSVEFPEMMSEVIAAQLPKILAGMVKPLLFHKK

Assay [3] can be described thus: qHTS assay to identify small molecule antagonists of the progesterone receptor (PR) signaling pathway - cell viability counter screen (AID 1346798). Note: nearly all actives have a fitted effect of over 50% in size. Note: potency is the fitted concentration of half-maximal effect. The essentials: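 Following a 4 hr attachment, PR-UAS-bla HEK293T cells in charcoal-stripped FBS medium were exposed to compounds with R5020 for 16 hr; CellTiter-Glo was added and luminescence read after 30 min at room temperature.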

Assay [4] is described as follows: qHTS assay to identify small molecule agonists of the progesterone receptor (PR) signaling pathway - cell viability counter screen (AID 1346799; calls by dose curve; note: nearly all actives have a fitted effect of over 45% in size; note: potency is the fitted concentration of half-maximal effect). A digest of the protocol:
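Here, 3,000 PR-UAS-bla HEK293T cells per well were treated with compounds for 16 hr after a 6 hr preincubation at 37C and 5% CO2; cell viability is the CellTiter-Glo luminescence signal.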

The nature of assay [5]: qHTS assay to identify small molecule antagonists of the TGF-beta/Smad signaling pathway - cell viability counter screen (AID 1346824). Note: nearly all actives have a fitted effect of over 50% in size. A digest of the protocol:
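SBE-bla HEK 293T cells were plated overnight at 37 C, then given compounds in DMSO plus TGF-beta1 (added as 0.25 ng/mL solution) for 5 hr. After the bla read, CellTiter-Glo was added to the same wells and luminescence read after 30 min at room temperature.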

Assay [6] is described as follows: qHTS assay to identify small molecule agonists of the TGF-beta/Smad signaling pathway - cell viability counter screen (AID 1346829). Note: top concentration of the series differs between compounds; nearly all actives have a fitted effect of over 45% in size. A digest of the protocol:
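Compound-treated SBE-bla HEK 293T cells (5 hr, 37 C) were assessed for viability with CellTiter-Glo in parallel with the reporter read.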

Assay [7] can be described thus: qHTS assay to identify small molecule agonists of the TGF-beta/Smad signaling pathway (AID 1346859; active = well fitted activation curve with a large enough effect in the signal ratio in the repeat runs, not every such curve was filed as active; the % refers to the signal ratio; note: series mostly up to about 77 µM). The essentials: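 Each well held 4,000 SBE-bla HEK 293T cells incubated overnight before compound addition; 5 hr later the cleavable FRET substrate went on for 2 hr at room temperature, and fluorescence was read at two emissions.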
Assay [8] deals with Thyrotropin-releasing hormone receptor (Homo sapiens) (UniProt P34981). Put plainly: qHTS assay to identify small molecule antagonists of the thyrotropin-releasing hormone receptor (TRHR) signaling pathway (AID 1346877; active = well fitted inhibition curve with a large enough effect in the repeat runs, not every such curve was filed as active; note: series mostly up to about 51 µM). A digest of the protocol:
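In this cell-based calcium flux format, HEK293 cells expressing TRHR received test compound for 5 min before the agonist TRH (1 nM final). Dye loading lasted 2 h at 37 °C.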

The target is the same in assay [9]. Put plainly: qHTS assay to identify small molecule agonists of the thyrotropin-releasing hormone receptor (TRHR) signaling pathway (AID 1346891; calls by dose curve; note: series mostly up to about 58 µM). The essentials: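 Screening of agonists relied on calcium signalling in HEK293 cells expressing human TRHR: dye loading 2 h at 37 °C preceded compound addition and a 3-min fluorescence time course.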
A short description of assay [10]: Caspase-3/7 induction in CHO-K1 cells by small molecules, qHTS assay (AID 1346980). Note: nearly all actives have a fitted effect of over 15% in size. A digest of the protocol: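 Wild-type cells were seeded at 1,500 per well and settled 5 hr at 37 C, 5% CO2, then exposed to DMSO-dissolved compounds for 17 hr. Caspase-Glo 3/7 reagent was added, and luminescence was read after 30min at room temperature.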
Assay [11] in a line: Caspase-3/7 induction in HepG2 cells by small molecules, qHTS cell viability counter screen (AID 1346981). Note: series mostly up to about 92 µM; nearly all actives have a fitted effect of over 30% in size. The essentials:
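Counter screen for cytotoxicity: HepG2 exposed 16 hr to compounds, then CellTiter-Fluor viability signal (fluorescence, 1 hr reagent incubation).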

Assay [12] concerns the target Cytochrome P450 2D6 (Homo sapiens) (UniProt P10635). Description: Cytochrome P450 Family 2 Subfamily D Member 6 (CYP2D6) small molecule antagonists: luciferase reporter qHTS assay (AID 1671196). Note: nearly all actives have a fitted effect of over 50% in size. Note: potency is the fitted concentration of half-maximal effect. The essentials:
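Inhibition of CYP2D6 was gauged by loss of luminescence, since light produced tracks the luciferin generated from a proluciferin substrate. A 10 min room-temperature preincubation preceded 1 h NADPH-supported turnover.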

Assay [13] can be described thus: Human pregnane X receptor (PXR) small molecule agonists, qHTS cell viability counter screen (AID 1346977). Note: nearly all actives have a fitted effect of over 50% in size. The essentials: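 Tox21 qHTS format; PXR-Luc HepG2, 2,000/well, charcoal-stripped FBS 5%. Cpd exposure 24hr. Read: CellTiter-Fluor fluorescence, multiplexed with luciferase.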
Assay [14] in a line: Caspase-3/7 induction in HepG2 cells by small molecules, qHTS assay (AID 1346978). Note: nearly all actives have a fitted effect of over 15% in size. A digest of the protocol: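 Wild-type HepG2 cells (2,000/well) were settled 5 h at 37 C, 5% CO2, then exposed to compounds in DMSO for 17 h. Caspase-3/7 activity was read by luminescence 30 min after adding Caspase-Glo 3/7 reagent at room temperature.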
Assay [15] can be described thus: Caspase-3/7 induction in CHO-K1 cells by small molecules, qHTS cell viability counter screen (AID 1346979). Note: nearly all actives have a fitted effect of over 35% in size. The essentials: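 CellTiter-Fluor viability check, qHTS format: wild-type CHO-K1, 16hr compound treatment, 1hr reagent incubation, fluorescence read.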
Assay [16] concerns the target Nuclear receptor subfamily 1 group I member 2 (Homo sapiens) (UniProt O75469). Put plainly: Human pregnane X receptor (PXR) small molecule agonists, qHTS assay (AID 1346982). Note: nearly all actives have a fitted effect of over 35% in size. Note: potency is the fitted concentration of half-maximal effect. A digest of the protocol: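 Luminescence (ONE-Glo, 30 min RT) after 24 hr compound exposure of PXR-Luc HepG2 cells; cells rested 5 hr post-plating in 5% charcoal-stripped FBS medium.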
Assay [17] concerns the target Nuclear receptor subfamily 1 group I member 2 (Rattus norvegicus) (UniProt Q9R1A7). Put plainly: Rat pregnane X receptor (rPXR) activation by small molecules, qHTS assay (AID 1346983). Note: nearly all actives have a fitted effect of over 20% in size. The note with it: rPXR luciferase reporter cells, One-Glo luminescence, 24 h; max activation: hits give high values. A digest of the protocol: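 Cell-based rPXR luciferase reporter assay, 2,000 cells per well, rested 5hr at 37 C before compound addition in DMSO, then 24 hr at 37 C. One-Glo reagent was added and luminescence read after 30 min at room temperature.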

The target of assay [18] is Nuclear receptor subfamily 1 group I member 2 (Homo sapiens) (UniProt O75469). Description: CYP3A4 induction through human pregnane X receptor (PXR) by small molecules, qHTS assay (AID 1346984). Note: nearly all actives have a fitted effect of over 40% in size. The essentials:
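DPX-2 reporter cells; 24h cpd, 37C; Luciferin-IPA 3uM final x3h; One-Glo 30 min RT; lumi read.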

The target is the same in assay [19]. Description: Human pregnane X receptor (PXR) activation by small molecules, qHTS assay (AID 1346985). Note: nearly all actives have a fitted effect of over 40% in size. The essentials: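 DPX-2 cells (HepG2 co-transfected with a PXR response element and a CYP3A4-promoter luciferase construct) were seeded at 2,000 per well, rested 5 hr at 37C, then exposed to DMSO-dissolved compounds for 24 hr. Activation was read as luciferase luminescence.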

The target of assay [20] is Progesterone receptor (Homo sapiens) (UniProt P06401). Put plainly: qHTS assay to identify small molecule antagonists of the progesterone receptor (PR) signaling pathway (AID 1346795; active = well fitted inhibition curve with a large enough effect in the signal ratio in the repeat runs, not every such curve was filed as active; the % refers to the signal ratio). The essentials: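 In HEK293T cells bearing the PR-UAS-bla reporter, compound effects on promegestone-driven (1 nM) beta-lactamase expression are assessed after 16 hr using a fluorescent FRET substrate incubated 2 hr at room temperature.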
% is set by controls: 0 for no effect and ±100 for the full control effect.

Sequence of Nuclear receptor subfamily 1 group I member 2 (Homo sapiens) (O75469 whole entry, looked up): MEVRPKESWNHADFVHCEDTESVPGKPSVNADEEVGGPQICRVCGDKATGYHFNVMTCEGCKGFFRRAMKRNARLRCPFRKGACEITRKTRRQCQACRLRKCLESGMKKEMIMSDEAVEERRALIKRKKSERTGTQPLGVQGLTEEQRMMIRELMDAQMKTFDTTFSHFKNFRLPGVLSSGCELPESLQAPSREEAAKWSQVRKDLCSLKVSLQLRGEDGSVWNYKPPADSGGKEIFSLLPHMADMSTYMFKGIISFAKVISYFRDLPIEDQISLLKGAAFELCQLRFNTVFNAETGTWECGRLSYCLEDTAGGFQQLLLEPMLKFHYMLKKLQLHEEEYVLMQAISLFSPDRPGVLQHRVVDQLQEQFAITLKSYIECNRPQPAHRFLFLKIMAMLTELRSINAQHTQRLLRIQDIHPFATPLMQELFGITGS
Sequence of Cytochrome P450 2D6 (Homo sapiens) (P10635 whole entry, looked up): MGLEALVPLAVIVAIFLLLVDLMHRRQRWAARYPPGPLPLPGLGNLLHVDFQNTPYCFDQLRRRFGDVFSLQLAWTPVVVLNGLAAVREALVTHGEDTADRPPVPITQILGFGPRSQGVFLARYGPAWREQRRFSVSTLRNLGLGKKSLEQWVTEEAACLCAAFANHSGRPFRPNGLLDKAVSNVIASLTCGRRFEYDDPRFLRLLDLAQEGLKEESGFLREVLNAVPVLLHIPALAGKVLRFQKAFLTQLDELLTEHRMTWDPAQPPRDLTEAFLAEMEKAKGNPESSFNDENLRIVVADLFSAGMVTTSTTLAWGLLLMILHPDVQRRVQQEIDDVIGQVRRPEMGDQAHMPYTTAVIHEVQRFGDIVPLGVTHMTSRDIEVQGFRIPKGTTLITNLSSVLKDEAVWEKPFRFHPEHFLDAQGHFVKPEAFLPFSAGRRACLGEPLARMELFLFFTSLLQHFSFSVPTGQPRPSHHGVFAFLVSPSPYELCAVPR
Sequence of Thyrotropin-releasing hormone receptor (Homo sapiens) (P34981 whole entry, looked up): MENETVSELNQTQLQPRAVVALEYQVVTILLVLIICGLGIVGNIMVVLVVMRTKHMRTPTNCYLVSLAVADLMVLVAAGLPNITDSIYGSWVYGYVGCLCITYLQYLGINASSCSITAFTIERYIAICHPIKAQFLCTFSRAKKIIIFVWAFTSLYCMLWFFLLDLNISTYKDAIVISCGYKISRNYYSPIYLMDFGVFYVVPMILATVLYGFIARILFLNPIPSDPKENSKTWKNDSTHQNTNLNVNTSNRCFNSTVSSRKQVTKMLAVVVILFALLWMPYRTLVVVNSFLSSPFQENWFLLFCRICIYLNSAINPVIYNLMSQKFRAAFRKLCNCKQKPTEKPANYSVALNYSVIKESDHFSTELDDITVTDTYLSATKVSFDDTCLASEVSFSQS
Sequence of Nuclear receptor subfamily 1 group I member 2 (Rattus norvegicus) (Q9R1A7 whole entry, looked up): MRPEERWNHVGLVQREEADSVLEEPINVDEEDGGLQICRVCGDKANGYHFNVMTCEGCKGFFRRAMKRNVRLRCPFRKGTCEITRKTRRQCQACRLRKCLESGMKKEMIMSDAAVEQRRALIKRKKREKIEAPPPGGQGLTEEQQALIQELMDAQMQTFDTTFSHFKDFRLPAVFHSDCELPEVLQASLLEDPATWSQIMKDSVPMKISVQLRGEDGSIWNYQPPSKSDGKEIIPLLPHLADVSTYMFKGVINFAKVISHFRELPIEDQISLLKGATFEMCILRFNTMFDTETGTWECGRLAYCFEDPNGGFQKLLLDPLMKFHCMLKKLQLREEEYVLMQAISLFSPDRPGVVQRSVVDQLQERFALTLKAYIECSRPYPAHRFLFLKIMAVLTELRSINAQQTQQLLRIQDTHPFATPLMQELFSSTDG

Take `CCCCCCCCCCCCCCCCCCOS(=O)(=O)O`: the Potency entry in assay [1], in assay [2], in assay [5], in assay [7], in assay [9] and in assay [10] was “inactive” in each case. Moreover, the Potency result in assay [11] and in assay [12] was “inactive” each time. Moreover, the Potency is 54.5 µM (active) in assay [3] and 48.6 µM (active) in assay [4]. Moreover, the molecule was called inactive in assay [6] and in [8].

With `O=CC1CC=CCC1` (stereo not given), the Potency result in assay [1], in assay [2], in assay [3], in assay [4], in assay [5] and in [7] was “inactive” each time. Also, the Potency result in [9], in assay [13], in [14], in [15], in assay [10] and in [11] was “inactive” throughout. Also, the Potency entry in assay [16] is “inactive”. Also, the result in assay [6] and in assay [8] was inactive. The Potency in assay [12] is 55.9 µM (active).

With `Nc1ccc(S(=O)(=O)Nc2ccccc2)cc1`, the Potency entry in [1], in assay [2], in assay [3], in assay [4], in assay [5] and in [7] was “inactive” each time. Besides, the Potency result in [9], in assay [13], in [14], in assay [15], in [10] and in assay [11] was “inactive” each time. The Potency entry in assay [18] and in assay [19] was “inactive” throughout. Besides, the molecule was called inactive in assay [6] and in assay [8]. Further, the max activation in assay [17] is -5.46%.

Take `CCOC(=O)COC(=O)c1cc(Oc2ccc(C(F)(F)F)cc2Cl)ccc1[N+](=O)[O-]`: the Potency entry in assay [1], in assay [2], in [3], in [4], in assay [5] and in assay [13] was “inactive” in each case. In addition, the Potency entry in assay [14], in [10] and in [11] was “inactive” each time. Also, in assay [6], the outcome was inactive. Moreover, the figures for the Potency in [16] and in assay [12] were 30.6 µM (active) and 15.9 µM (active), respectively.

Take `CCN(CC)CCNC(=O)c1cc(Br)c(N)cc1OC`: the Potency result in assay [1], in assay [2], in [3], in [4], in [5] and in [7] was “inactive” throughout. Moreover, the Potency entry in assay [9], in [14], in assay [15], in assay [10], in [11] and in assay [16] was “inactive” in each case. Further, the molecule was called inactive in assay [6] and in [8]. For the same molecule, in assay [12], the Potency is 4.9 µM (active).

On to `CCO[C@H](Cc1ccc(OCCc2ccc(OS(C)(=O)=O)cc2)cc1)C(=O)O`, for which the Potency result in [1], in assay [2], in [20], in assay [4], in assay [5] and in assay [7] was “inactive” throughout. The Potency entry in assay [13], in assay [14], in [10], in [11], in assay [16] and in [12] was “inactive” throughout.

For the molecule `CC(CC=O)c1ccccc1` (stereo not given), the Potency result in assay [1], in assay [2], in assay [3], in assay [4], in assay [5] and in assay [7] was “inactive” throughout. For the same molecule, the Potency result in [9], in assay [13], in assay [14], in [15], in assay [10] and in assay [11] was “inactive” in each case. Besides, the Potency entry in assay [12] was “inactive”. In addition, the molecule was called inactive in [6] and in assay [8]. In assay [16], the Potency is 61.1 µM (active).
